# Reference: the supplement of paper PMC10681739
# Experiments:
# [1] = molecular target: T1, ETS1 (UniProt P14921); test: ETS1 binding intensity (PBM fluorescence), ETS1 alone (arbitrary fluorescence units); higher = stronger binding; conditions: ETS1 concentration 1 nM; RUNX1 concentration 0 nM
# T1 sequence: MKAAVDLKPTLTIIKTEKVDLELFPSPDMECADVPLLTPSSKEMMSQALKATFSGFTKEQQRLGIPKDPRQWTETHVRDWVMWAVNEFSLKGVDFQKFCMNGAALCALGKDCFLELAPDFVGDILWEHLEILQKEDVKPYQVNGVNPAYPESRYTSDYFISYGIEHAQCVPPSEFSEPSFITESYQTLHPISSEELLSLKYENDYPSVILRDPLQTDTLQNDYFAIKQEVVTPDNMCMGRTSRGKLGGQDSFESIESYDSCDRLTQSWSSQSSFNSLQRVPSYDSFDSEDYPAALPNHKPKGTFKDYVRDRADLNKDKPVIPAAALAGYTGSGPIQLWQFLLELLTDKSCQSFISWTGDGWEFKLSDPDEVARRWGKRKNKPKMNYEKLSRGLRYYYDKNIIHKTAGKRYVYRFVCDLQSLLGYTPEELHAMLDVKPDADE
# [2] = molecular target: RUNX1 (UniProt Q01196); test: RUNX1 binding intensity (PBM fluorescence), RUNX1 alone (arbitrary fluorescence units); higher = stronger binding; conditions: RUNX1 concentration 2 nM; ETS1 concentration 0 nM
# Procedure: (§1)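 Cooperative gcPBM on 36-bp genomic probes with neighbouring ETS1 and RUNX1 sites. Recombinant human RUNX1 (2 nM) was incubated alone or with ETS1 (25 nM) and detected with anti-RUNX1 antibody plus Alexa488 secondary. Values are medians over 4 replicate spots; the RUNX1+ETS1 data were normalised to the RUNX1-only data. The probes sit in constant array flanks that are not printed.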
# [3] = molecular target: T1, ETS1; test: ETS1 binding intensity (PBM fluorescence) in presence of RUNX1, normalised to ETS1-only experiment (arbitrary fluorescence units); higher = stronger binding; conditions: ETS1 concentration 1 nM; RUNX1 concentration 25 nM
# [4] = molecular target: RUNX1 (UniProt Q01196); test: RUNX1 binding intensity (PBM fluorescence) in presence of ETS1, normalised to RUNX1-only experiment (arbitrary fluorescence units); higher = stronger binding; conditions: RUNX1 concentration 2 nM; ETS1 concentration 25 nM
# Procedure: as §1
# 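For RUNX1 binding intensity (PBM fluorescence) in presence of ETS1, normalised to RUNX1-only experiment in this document: Full-length recombinant human ETS1 or RUNX1 bound to double-stranded 36-bp genomic probes on microarrays, detected by protein-specific primary antibody and Alexa488 secondary, spot fluorescence as median of four replicate spots.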
# 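For RUNX1 binding intensity (PBM fluorescence), RUNX1 alone in this document: Full-length recombinant human RUNX1 bound to double-stranded 36-bp genomic probes on a high-density microarray, scored as Alexa488 fluorescence per spot via anti-RUNX1 antibody, median of four replicate spots.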
# Sequence of RUNX1 (Q01196 whole entry): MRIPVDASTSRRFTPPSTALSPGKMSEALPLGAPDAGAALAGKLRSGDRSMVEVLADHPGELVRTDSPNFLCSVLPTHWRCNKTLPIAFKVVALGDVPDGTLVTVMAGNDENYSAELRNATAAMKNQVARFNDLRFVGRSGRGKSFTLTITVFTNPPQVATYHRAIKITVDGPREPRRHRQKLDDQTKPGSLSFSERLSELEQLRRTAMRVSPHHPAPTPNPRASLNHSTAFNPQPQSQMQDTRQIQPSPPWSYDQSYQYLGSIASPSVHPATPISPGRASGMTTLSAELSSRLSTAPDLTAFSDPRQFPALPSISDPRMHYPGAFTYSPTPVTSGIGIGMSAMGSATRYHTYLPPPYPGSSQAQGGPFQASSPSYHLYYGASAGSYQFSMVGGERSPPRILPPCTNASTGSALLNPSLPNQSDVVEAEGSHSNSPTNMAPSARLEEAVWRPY
Sequence,ETS1 binding intensity [1],RUNX1 binding intensity [2],ETS1 binding intensity [3],RUNX1 binding intensity [4]
TGCTTCCCTTCCGTTCCGACAGCGAAAACCGCTGCC,532,998,783,2030
GCCACACAGGCAGGAAAGCCACAGCCCACGTCTCCG,471,867,378,885
TCCTCCCACGGGAAGTGCCGTAGGACCGCAGCCCGA,870,812,1170,1020
GAAGCCCAACAGGATGCCGAGTAACCACCCACTGAA,1040,822,1120,924
TGTTCAGGAACAGGAAATGAAACCCCGCAGCTTTGA,8520,748,11300,1150
TTGAGGGGAAGGGGAGGAAGTGGTCATTGGAACTTG,2530,776,3150,990
CTGCTGGCGTTCCCGGATGTGCGGTGGCGGTGCTAC,4900,753,9340,1570
ATACTGAGTCATTTCCTGTGGTGTTATTGTGTTGTA,1760,993,2500,1570
AATCCAACACTTCCTCCTCCACCGCAGAAAGGCAAC,518,1490,966,2670
GACAAAACACAGAAAGGAAGTGGTCAACTATTGCAC,2510,835,4930,1600
TTACCATCGCCCTTCCTGTGGGCTGGGAGGCCAGGT,468,754,373,1060
AGCGGCCGAAGGAAGTGACGTTTGCGGCAGTAAGGC,997,1130,1450,1300
TACCAACAGGAATCTTTGGGGTCTAAACCGCAAACA,481,3800,2160,5090
AGCCTTAATTACCCGGAAGTGCGGTCCCAGGGACTT,8970,768,12200,1710
CCTCCCGACCGGAAGCCCCGCCACAGAGCGGGTTGT,6240,848,8570,2420
GACAAAGAGGAAGTCCCCAAAAACCACAATAACAGT,910,1570,4080,3900
CACCTGCGGAAGTCACAGGGAAGCCACAGAGAGATG,849,766,1160,1080
GGCTTCCGCCGCCACCACTGCCCCTCAACCGCCACG,518,1110,601,2040
GGCAGCAAGAAAGGAAATAGTGTGGTTGGGTGGAGA,1050,846,1640,1010

Sequence,ETS1 binding intensity [1],RUNX1 binding intensity [2],ETS1 binding intensity [3],RUNX1 binding intensity [4]
GTGGGGGTGACAGGATGCGGGTAGAGGGCTCAGCCA,1950,909,2770,1460
TCCTGGCAGAGACCGGAAGTGCGGTCCGCGGAGCGT,28200,739,43300,1800
AGGGTTACAATTTCCGTAAACCACAGAAGCAGCAGA,550,1450,979,2560
AGTCAAACAGGATGTGGCTGGGGAGGCGGTTGTCAC,3750,725,4660,2040
TGATCAGCAAAAGGAAGTGGTTAACATGGCCCAGAA,1540,825,4770,1990
GACGGCCCCAGCGGAAGTGGTTGCCTTGGTTTGCGC,9920,734,10300,2190
GTTCTCCACATCCTGTTCCGTAGCTGTGGTGCACCG,1600,3060,1780,8880
GGTCAGGTGGGCGTTTCCTGTGGGCGTCTCCAACTC,1240,770,1230,1240
TCACCTCATCACAGGAAACCGCGAGCACCTCCTCCT,2180,1610,5440,1770
TCTCTACTTCCCATTATTTCTGTGGTTAATTTCACC,369,10400,986,13500
CCCTGCCATTTCCTGCCCAATACCGCGTATGCAACT,1630,1780,1700,4240
GTAGCTCCTCCCACTTCCCGTGGTTTTCGGTTGAAC,564,1240,916,2760
CCCGGAGGACGTCCGGCCTCTGTGAGCCGCAACCTT,440,838,561,1370
TTTGCTGCAGAAGGATGTGGTTTATTCAGGTTTGAC,676,932,3620,1270
GACTGCACTTCCTCTGCTTCGAGGTCGGTGGTTAGC,535,874,653,1450
TGGCTTATCCTAACAGGAAGTGGTTTATCTGATCCT,16100,767,31300,2390
CTGCGAGCTCAGAACGGAAACCACAGCAACTACCGT,2170,1070,4260,1550
TTTCAAAACCCGGAAATGACCGCCAGGCTGGCATCA,7800,859,6320,1380
